Data taken from PubChem BioAssay AID686970 (National Center for Advancing Translational Sciences (NCATS), 2013).
About 6,000 (1.7%) of roughly 360,000 compounds were called active. About 8% were inconclusive and are not listed. What follows is part of a selection rich in actives, with near analogues and random picks from the rest. Entries that show only a call come without a potency. A number with no mark means an inactive call. Calls follow the shape of the dose curve; as a rule, active = well fitted cell-killing curve with a large enough effect; inconclusive = small, poorly fitted or top-dose-only effect, or effect the other way; inactive = flat fitted curve, though single readings scatter.

assay: qHTS for induction of synthetic lethality in tumor cells producing 2HG: qHTS for the HT-1080-NT fibrosarcoma cell line; details: HT-1080-NT fibrosarcoma viability, CellTiter-Glo ATP luminescence, 48 h; series mostly up to 46.1 µM;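 also: NT is the 2HG producing partner of a matched IDH1 knockdown line; nearly all actives have a fitted effect of over 55% in size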
How it was run: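 HT-1080-NT; 750 cells/well; 5% FBS RPMI; 48 h compound, 37 degrees C; CellTiter-Glo luminescence; curve fitting and curve-class assignment.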
Potency is read from the fitted curve at half-maximal effect.

Compound | Potency | activity, negative = less viability
Cc1ccc(NC(=O)COC(=O)CN2CCSC2=O)cc1F | inactive | 
Cc1ccc2nc(-c3cccnc3)c(NC3CCCC3)n2c1 | inactive | 
c1ccc2c(NC3C4CC5CC(C4)CC3C5)nc(N3CCOCC3)nc2c1 (stereo not drawn) | 14.6 µM (active) | 
COc1ccc(CNC(=O)C2CCCC2)cc1 | inactive | 
C#Cc1cc(N2CCN(C(=O)c3ccoc3)CC2)n2nc(-c3cccc(Cl)c3)cc2n1 | 14.6 µM (active) | 
C(=C\c1ccccc1)/CSc1nnc(-c2cccnc2)n1Cc1ccco1 | inactive | 
CCC(C)N(C(=O)CSc1nnnn1-c1ccccc1OC)C1CCS(=O)(=O)C1 (stereo not drawn) |  | -3.07% [at 9.24 µM]
CC[C@]1(O)C[C@@H]2CN(CCc3c([nH]c4ccccc34)[C@@](C(=O)OC)(c3cc4c(cc3OC)N(C)[C@H]3[C@@](O)(C(=O)OC)[C@H](OC(C)=O)[C@]5(CC)C=CCN6CC[C@]43[C@@H]65)C2)C1 | 0.082 µM (active) | 
COc1ccc(-c2cc3c(c4c2ccn4C)C2CCC3C2)cn1 (stereo not drawn) | inactive | 
COc1cccc(-n2c(SCC(=O)NC3CCS(=O)(=O)C3)nc3ccccc3c2=O)c1 (stereo not drawn) | inactive | 
CN1OC[C@@H]2CN(C(=O)c3cccc4ccccc34)[C@H](c3ccc(N4CCCCC4)cc3)C[C@@H]21 | inactive | 
COC(=O)C1C(=O)c2c([nH]c(C(=O)OCCSC)c2C)CC1C (stereo not drawn) | inactive | 
O=C(CSc1ccccc1)Nc1nnc(/C=C/c2ccccc2)s1 | 23.1 µM (active) | 
Cc1nc2ccccc2c(=O)n1-c1ccc(NS(=O)(=O)c2ccc(F)cc2F)cc1 | inactive | 
CNc1cnc(-c2cc(OC)c(OC)c(OC)c2)cn1 | inactive | 
CCOc1ccc(C(CC(=O)O)NC(=O)Cc2ccccc2)cc1OC (stereo not drawn) | inactive | 
Oc1ccc(-c2onc3ccc(Cl)cc23)cc1 | inactive | 
CN1CCN(C2Cc3ccc(Cl)cc3Sc3ccc(F)cc32)CC1 (stereo not drawn) | 14.6 µM (active) | 
Cc1ccc(S(=O)(=O)N[C@H](CO)C(C)C)cc1 | inactive | 
Cc1cc(C)cc(NS(=O)(=O)c2ccc(Oc3ncc(C(F)(F)F)cc3Cl)cc2)c1 | 23.1 µM (active) | 
CC1=CC(C)(C)NC(=S)N1NC(=O)c1ccccc1Cl | inactive | 
CCCCCCn1c(=O)n2n(c1=O)C[C@]1(OC(=O)NCc3ccc(OC)c(OC)c3)CN(S(=O)(=O)c3ccc(C)cc3)C[C@]1(O)C2 | inactive | 
Cc1ccc(CNC(=O)CCNC(=O)Cn2ccc3ccccc3c2=O)cc1 | inactive | 
COc1ccc(/C=C2\CCc3ccccc3C2=O)c(OC)c1OC | inactive | 

Compound | Potency | activity, negative = less viability
O=C(O)CSc1c2c(nc3cc(C(=O)Nc4cccc(C(F)(F)F)c4)ccc13)CCCC2 | inactive | 
O=c1cc(CN2CCCCCCC2)c2c(ccc3ccccc32)o1 | inactive | 
O=C(C(=O)N1CCN(c2ccccc2)CC1)c1ccc2c(c1)OCO2 | inactive | 
Cc1nnc(SC(C)C(=O)c2c[nH]c3ccccc23)n1C1CC1 (stereo not drawn) | inactive | 
O=C(Nc1ccccc1)c1ccccc1Br | inactive | 
CCN(CC)C(=O)C1=C(C)N(Cc2ccccc2)C(=O)C(CC(=O)NC(c2ccccc2)c2ccccc2)C1 (stereo not drawn) | inactive | 
Cc1ccccc1-c1nc(NC(C)C)nc2cc(-c3ccccc3)sc12 | inactive | 
CCCC(=O)Nc1nc2ccc(NC(=O)c3cccnc3)cc2s1 | 6.31 µM (active) | 
O=C1[C@H]2[C@@H](c3ccc(C(F)(F)F)cc3)N[C@]3(CCCN(Cc4ccc(Cl)cc4)C3=O)[C@H]2C(=O)N1Cc1ccccc1 | inactive | 
CNS(=O)(=O)c1ccc2c(c1)[nH]c(=S)n2C | inactive | 
COc1ccc(C)cc1S(=O)(=O)N1CCN(S(=O)(=O)c2cc(C(=O)O)ccc2C)CC1 | inactive | 
CC1CCC2(CC1)NC(=O)N(CC(=O)NCc1ccco1)C2=O (stereo not drawn) | inactive | 
CC(C)(C)CC(=O)Nc1nc(C(N)Cc2ccc(C(F)(F)F)cc2)cs1 (stereo not drawn) | 16.4 µM (active) | 
Cc1cc(C(=O)CCl)c(C)n1CC1COc2ccccc2O1 (stereo not drawn) | 14.6 µM (active) | 
CC(OC(=O)c1ccc(Cl)cc1O)C(=O)NCCC1=CCCCC1 (stereo not drawn) | inactive | 
COc1ccc(S(=O)(=O)N(C)C[C@H]2OCc3cnnn3CCCC(=O)N([C@H](C)CO)C[C@H]2C)cc1 | inactive | 
O=C1c2ccccc2C(=O)N1CCC#Cc1ccc2cc(C3(O)CCCCC3)oc(=O)c2c1 | inactive | 
O=C(NC1CCCC1)C1CCN(C(=O)Nc2cccc(Cl)c2)CC1 | inactive | 
CN(C)C(=O)c1cccc(-c2cnc3c(NC=O)cc(-c4ccc(C(=O)N5CCOCC5)cc4)cn23)c1 | inactive | 
CCCNC(=O)C1(C)CCN(Cc2ccc(Cl)c(Cl)c2)C1 (stereo not drawn) | inactive | 
CCCCN(C=O)c1c(CC)nc2c(OCc3ccccc3C(=O)OC)cccn12 | inactive | 
N#Cc1c(NC(=O)CCCl)sc2c1CCCCC2 | 23.1 µM (active) | 
CC(C)c1ccc(CC(=O)N2CCC2(C)C(=O)NS(=O)(=O)c2ccc(C(C)(C)C)cc2)cc1 (stereo not drawn) | inactive | 
CCc1nc2c(OCCOc3ccccc3)cccn2c1N(C)C(=O)c1cccs1 | inactive | 

Compound | Potency | activity, negative = less viability
Cc1ccc(S(=O)(=O)NN=C2CC(C)(C)CC(=O)C2(C)C)cc1 | inactive | 
NC(=O)CSc1nnc(-c2cccc(S(=O)(=O)N3CCOCC3)c2)o1 | inactive | 
COc1ccc2c(c1)c(=Cc1ccc(N(C)C)cc1)c1cc(-c3ccccc3)[n+](C)n12 | 13 µM (active) | 
CCOCCCn1c(NN)nc2ccccc2c1=O | inactive | 
Cc1ccc(-c2ccc(CN3C(C(C)C)C(=O)N(Cc4cn(CCC5OCCCO5)nn4)CCS3(=O)=O)cc2)cc1 (stereo not drawn) | inactive | 
CCCCNC(=O)C[C@@H]1C[C@@]2(C(=O)OC)CC(C)(C)CC=C2N(Cc2ccco2)C1=O | inactive | 
CCNC(=O)c1cc2c(c(-c3cccc(-c4cncnc4)c3)n1)[C@H](CCO)N(C(C)=O)C2 | inactive | 
CCOC(=O)N1CCN(S(=O)(=O)c2ccc(C(=O)Nc3ccc(F)cc3F)cc2)CC1 | 1.78 µM (active) | 
Cn1c(=O)c2cc(NC(=O)NCCc3cccs3)ccc2n1Cc1cccc(C(F)(F)F)c1 | inactive | 
CCCC(=O)N1CCC1(C)C(=O)NCc1ccc(C(C)C)cc1 (stereo not drawn) | inactive | 
Cc1c2cnn(CC(=O)NCCCN3CC(C)CC(C)C3)c(=O)c2c(C)n1Cc1ccc(Cl)cc1 (stereo not drawn) | 23.1 µM (active) | 
CCCNC(=O)C1(C)CCN(C(=O)c2ccc(F)cc2Cl)C1 (stereo not drawn) | inactive | 
Cc1ccc(S(=O)(=O)N2C[C@]3(O)C[C@@H]4C(=O)N(c5ccccc5)C(=O)[C@@H]4C[C@]3(OC(=O)NC3CC3)C2)cc1 | inactive | 
O=C(Nc1nnc(SCc2c(Cl)cccc2Cl)s1)c1cccc([N+](=O)[O-])c1 | inactive | 
Cc1c(C(=O)NCC2CC2)sc(=O)n1Cc1cccc(F)c1 | inactive | 
Cc1cc(C)n2c(NCc3ccccc3)c(CC(C)C)nc2n1 | inactive | 
O=C(OC1CC2CC1[C@H]1CCCCN1C2=O)N1CCOCC1 (stereo partly drawn) | inactive | 
O=C1CCC(C(=O)OCC(=O)Nc2ccc(OC(F)F)cc2)=NN1 | inactive | 
Cc1cc(Br)cn2c(Cc3ccccc3C(F)(F)F)c(-c3ccc(Cl)cc3)nc12 | inactive | 
CC1=C/C(=N\OS(=O)(=O)c2ccccc2)C=CC1=O | 20 µM (active) | 
CCCS(=O)(=O)NC(=O)C1(C)CCCN(C(=O)c2ccnc(Cl)c2)C1 (stereo not drawn) | inactive | 
CCOC(=O)c1c(NC(=O)COC(=O)c2ccc(S(=O)(=O)C(F)F)cc2)sc(C(=O)N(C)C)c1C | inactive | 
CCCNC(=O)C1(C)CCN1C(=O)Cc1ccc(-c2ccccc2)cc1 (stereo not drawn) | inactive | 
O=C(Nc1nnc(S(=O)(=O)N2CCOCC2)s1)c1cccc(Br)c1 | inactive | 

Compound | Potency | activity, negative = less viability
COc1cc(C)c(CN2CCN(C(=O)CCC(=O)c3ccc(C)s3)CC2)cc1OC | inactive | 
CC(=O)NC(c1ccccc1)c1nc(-c2ccccc2C)cs1 (stereo not drawn) | inactive | 
CC(=O)Nc1ccc(NC(=O)CCCNC(=O)c2ccc(Cl)cc2)cc1 | inactive | 
CCN1/C(=C/C(=S)Nc2ccccc2)Sc2ccccc21 | 6.51 µM (active) | 
O=S1(=O)CC(N2CCN(c3ccccn3)CC2)CN1Cc1ccc(F)cc1 (stereo not drawn) | inactive | 
Cc1cccc(NC(=O)COC(=O)c2ccccc2OCc2cccc(Br)c2)c1 | inactive | 
O=C(NCCc1ccc(Cl)cc1)c1cccc(N2CCCC2=O)c1 | inactive | 
CCN(CC)C(=O)C1=C(C)N(Cc2ccc(F)cc2)C(=O)C(CC(=O)NCc2cccc3ccccc23)C1 (stereo not drawn) | inactive | 
c1ccc2c(c1)nnn2-c1ccncc1 | inactive | 
Cc1nc(C(F)(F)F)ccc1C(=O)N1CCC1(C)C(=O)NS(=O)(=O)c1ccccc1Cl (stereo not drawn) | inactive | 
Nc1[nH]c(C(=O)c2ccccc2)c(-c2ccc(Br)cc2)c1C(=O)NC1CC1 | inactive | 
Cc1cc(C)c(NC(=O)c2oc3ccccc3c2COc2ccccc2)c(C)c1 | inactive | 
COc1ccc(CC(=O)NC2CCSc3ccccc32)cc1OC (stereo not drawn) | inactive | 
C=CCOc1cccc(C2C(C(=O)c3ccc(C)o3)=C(O)C(=O)N2CCN2CCOCC2)c1 (stereo not drawn) | inactive | 
O=C(Nc1ccc(Br)cn1)C1CCN(S(=O)(=O)c2cccs2)CC1 | 9.2 µM (active) | 
COCCCn1cc(CN2CC(N(C)C)CS2(=O)=O)nn1 (stereo not drawn) | inactive | 
Cc1ccc(Cl)cc1-c1ccc(/C=N/n2cnnc2)o1 | inactive | 
COc1cc2nc(N3CCCN(C)CC3)nc(NC3CC3)c2cc1OC | inactive | 
Cc1ccc(C(=O)Nc2c(-c3ccccc3)[nH][nH]c2=O)cc1 | inactive | 
COc1ccc(S(=O)(=O)NC(=O)C2(C)CCN2C(=O)COc2ccc(Cl)cc2)cc1 (stereo not drawn) | inactive | 
CCN(CC)C(=O)CCC(=O)Nc1ccc(C(=O)OC)cc1 | inactive | 
